Drawing on PubChem BioAssay (EPA / NIEHS), this text covers AC50 and outcome for 21 molecules.

Several values for one entry are separate records, joined by “and”; a condition that tells them apart may be missing. Identical values can stand only once. Results filed as inconclusive are left out. Activity calls are given as the source filed them. Rule for the calls: active = hit-call score of the fitted dose curve at least 0.9, where 1 is the maximum; inconclusive = response in the unintended direction; inactive = score below 0.9.

Chain of rat Monoamine Oxidase, MAO-B, Central (MAOBC), Maob (gene 25750) (P19643 whole entry, looked up): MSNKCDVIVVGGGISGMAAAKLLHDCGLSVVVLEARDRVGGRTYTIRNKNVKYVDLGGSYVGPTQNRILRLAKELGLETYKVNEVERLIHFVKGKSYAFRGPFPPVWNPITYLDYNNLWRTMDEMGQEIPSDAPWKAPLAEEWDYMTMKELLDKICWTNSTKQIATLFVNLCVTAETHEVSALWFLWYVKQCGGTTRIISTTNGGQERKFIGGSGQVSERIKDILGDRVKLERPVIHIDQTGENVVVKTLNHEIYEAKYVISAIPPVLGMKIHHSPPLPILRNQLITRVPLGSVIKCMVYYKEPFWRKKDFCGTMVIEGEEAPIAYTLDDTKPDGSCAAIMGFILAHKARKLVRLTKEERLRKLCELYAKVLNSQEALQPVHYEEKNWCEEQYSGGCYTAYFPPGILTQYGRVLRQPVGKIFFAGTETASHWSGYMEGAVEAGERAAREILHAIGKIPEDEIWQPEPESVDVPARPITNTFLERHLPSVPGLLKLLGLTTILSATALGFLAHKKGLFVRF
Chain of rabbit Imidazoline 2 Central (I2C), CKB (gene 100009085) (P00567 whole entry, looked up): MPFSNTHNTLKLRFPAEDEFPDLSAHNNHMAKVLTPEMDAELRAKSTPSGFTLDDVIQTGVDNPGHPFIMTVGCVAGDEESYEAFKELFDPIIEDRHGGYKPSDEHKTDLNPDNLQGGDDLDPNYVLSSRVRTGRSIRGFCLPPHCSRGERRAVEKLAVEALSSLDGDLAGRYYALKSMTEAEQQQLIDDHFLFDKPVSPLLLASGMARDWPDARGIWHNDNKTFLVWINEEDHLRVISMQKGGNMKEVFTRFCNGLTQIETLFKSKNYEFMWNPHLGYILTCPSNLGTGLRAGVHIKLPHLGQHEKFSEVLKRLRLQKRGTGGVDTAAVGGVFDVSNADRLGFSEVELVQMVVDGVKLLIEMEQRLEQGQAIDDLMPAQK
Chain of human Vascular Endothelial Growth Factor Receptor 2 (VEGFR2), KDR (gene 3791) (P35968 whole entry, looked up): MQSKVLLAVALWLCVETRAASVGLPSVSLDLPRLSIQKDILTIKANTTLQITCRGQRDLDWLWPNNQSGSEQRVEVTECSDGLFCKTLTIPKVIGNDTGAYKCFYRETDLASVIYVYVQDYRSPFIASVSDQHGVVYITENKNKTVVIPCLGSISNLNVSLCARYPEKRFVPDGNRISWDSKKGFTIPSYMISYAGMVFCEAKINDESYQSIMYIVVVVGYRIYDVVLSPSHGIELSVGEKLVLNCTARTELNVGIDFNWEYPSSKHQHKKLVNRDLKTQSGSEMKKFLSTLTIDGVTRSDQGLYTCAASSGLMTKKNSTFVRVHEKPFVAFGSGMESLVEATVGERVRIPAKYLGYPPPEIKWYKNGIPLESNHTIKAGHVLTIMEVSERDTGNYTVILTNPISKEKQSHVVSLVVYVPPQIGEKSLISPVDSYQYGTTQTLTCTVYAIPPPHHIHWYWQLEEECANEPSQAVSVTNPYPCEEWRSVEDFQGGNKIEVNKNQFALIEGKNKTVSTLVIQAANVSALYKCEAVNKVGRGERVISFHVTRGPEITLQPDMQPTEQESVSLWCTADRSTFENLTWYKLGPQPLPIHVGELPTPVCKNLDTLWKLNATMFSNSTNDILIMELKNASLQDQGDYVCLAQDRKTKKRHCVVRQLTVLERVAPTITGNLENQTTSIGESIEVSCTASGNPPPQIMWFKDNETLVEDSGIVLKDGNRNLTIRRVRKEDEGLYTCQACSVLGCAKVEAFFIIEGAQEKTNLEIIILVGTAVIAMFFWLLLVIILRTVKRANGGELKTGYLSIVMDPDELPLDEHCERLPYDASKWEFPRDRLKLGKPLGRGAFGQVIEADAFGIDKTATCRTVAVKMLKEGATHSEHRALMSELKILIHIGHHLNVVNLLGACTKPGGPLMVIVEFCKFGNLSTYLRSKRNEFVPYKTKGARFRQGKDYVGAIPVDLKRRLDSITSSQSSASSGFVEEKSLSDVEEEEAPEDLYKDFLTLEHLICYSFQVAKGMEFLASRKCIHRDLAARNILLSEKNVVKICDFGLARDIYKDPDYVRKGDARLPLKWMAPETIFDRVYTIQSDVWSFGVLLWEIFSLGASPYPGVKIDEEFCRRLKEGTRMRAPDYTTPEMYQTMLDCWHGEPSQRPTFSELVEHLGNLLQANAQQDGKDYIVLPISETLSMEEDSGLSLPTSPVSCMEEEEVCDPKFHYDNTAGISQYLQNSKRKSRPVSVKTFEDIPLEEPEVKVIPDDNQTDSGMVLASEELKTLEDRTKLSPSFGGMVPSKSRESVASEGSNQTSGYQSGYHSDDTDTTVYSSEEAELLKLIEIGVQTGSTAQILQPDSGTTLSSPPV

The first experiment deals with human Vascular Endothelial Growth Factor Receptor 1 (VEGFR1), FLT1 (gene 2321) (UniProt P17948). Description: NVS_ENZ_hVEGFR1: NovaScreen (NVS) Enzymatic Assay for human Vascular Endothelial Growth Factor Receptor 1 (VEGFR1) (AID 2283226). In a few lines: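 Cell-free assay of recombinant human VEGFR1 kinase with substrate, measured 1 h after dosing; fluorescence with electrophoretic mobility-shift separation of substrate and product, referenced to DMSO; primary screen at 25 uM in duplicate, actives then run in concentration series.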
Chain of human Vascular Endothelial Growth Factor Receptor 1 (VEGFR1), FLT1 (gene 2321) (P17948 whole entry, looked up): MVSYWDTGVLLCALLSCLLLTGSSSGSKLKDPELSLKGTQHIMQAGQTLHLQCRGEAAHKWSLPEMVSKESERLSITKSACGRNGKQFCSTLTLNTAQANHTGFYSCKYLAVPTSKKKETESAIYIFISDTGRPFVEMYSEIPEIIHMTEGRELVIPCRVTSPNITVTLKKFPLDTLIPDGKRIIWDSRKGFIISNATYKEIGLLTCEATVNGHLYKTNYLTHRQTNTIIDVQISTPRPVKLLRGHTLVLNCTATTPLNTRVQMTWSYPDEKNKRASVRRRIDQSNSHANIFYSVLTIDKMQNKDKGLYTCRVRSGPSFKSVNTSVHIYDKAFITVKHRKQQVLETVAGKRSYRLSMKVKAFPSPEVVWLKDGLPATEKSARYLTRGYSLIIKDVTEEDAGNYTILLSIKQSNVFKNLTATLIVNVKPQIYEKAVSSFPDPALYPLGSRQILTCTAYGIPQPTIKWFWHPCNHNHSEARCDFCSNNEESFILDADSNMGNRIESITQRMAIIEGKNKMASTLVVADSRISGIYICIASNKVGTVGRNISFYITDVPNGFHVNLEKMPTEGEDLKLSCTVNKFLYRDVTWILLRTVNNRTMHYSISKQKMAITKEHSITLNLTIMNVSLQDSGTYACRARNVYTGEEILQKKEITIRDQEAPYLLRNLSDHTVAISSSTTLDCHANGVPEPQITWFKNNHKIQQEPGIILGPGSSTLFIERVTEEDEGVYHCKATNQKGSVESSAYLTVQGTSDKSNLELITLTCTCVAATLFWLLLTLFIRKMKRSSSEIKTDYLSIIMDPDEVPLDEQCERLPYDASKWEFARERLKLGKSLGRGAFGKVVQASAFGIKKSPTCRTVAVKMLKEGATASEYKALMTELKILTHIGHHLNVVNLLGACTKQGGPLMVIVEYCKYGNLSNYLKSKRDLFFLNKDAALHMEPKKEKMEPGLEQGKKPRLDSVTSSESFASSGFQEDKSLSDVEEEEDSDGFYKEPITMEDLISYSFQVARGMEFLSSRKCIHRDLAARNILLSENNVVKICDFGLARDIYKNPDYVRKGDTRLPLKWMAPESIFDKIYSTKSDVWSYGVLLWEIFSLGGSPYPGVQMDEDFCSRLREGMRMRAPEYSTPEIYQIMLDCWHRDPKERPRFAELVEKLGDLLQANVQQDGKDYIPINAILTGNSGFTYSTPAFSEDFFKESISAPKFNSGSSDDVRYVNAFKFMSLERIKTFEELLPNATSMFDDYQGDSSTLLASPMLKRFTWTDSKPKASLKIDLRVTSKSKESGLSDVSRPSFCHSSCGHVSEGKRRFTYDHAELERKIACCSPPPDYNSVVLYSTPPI
What is called AC50 is the concentration at which the activity in the assay is half-maximal. Take `Nc1ncc([N+](=O)[O-])s1`: the AC50 is 40.4 µM (active).
With `COP(=S)(OC)Oc1cc(Cl)c(Cl)cc1Cl`, the call was inactive.
On to `CC(=O)[O][Hg][c]1ccccc1`, for which the call was inactive.
On to `CCOP(=S)(OCC)Oc1ccc(S(C)=O)cc1` (centres undefined), for which the outcome was inactive.

In a further experiment the target is rabbit Imidazoline 2 Central (I2C), CKB (gene 100009085) (UniProt P00567). The experiment in a line: NVS_ENZ_rabI2C: NovaScreen (NVS) Enzymatic Assay for rabbit Imidazoline 2 Central (I2C) (AID 2283228). In a few lines:
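Rabbit brain membranes, cell-free; readout by filter-based scintillation counting 1.5 hours after dosing, loss of signal vs DMSO. Initial duplicate test at 25 uM, then concentration-response with 50 uM top concentration.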
Take `CCC(=O)C(CC(C)N(C)C)(c1ccccc1)c1ccccc1` (centres undefined): the AC50 is 3.37 µM (active).
As for `COc1cc(-c2ccc(N)c(OC)c2)ccc1N`, the AC50 was 10.4 µM (active) and 18.1 µM (active).
On to `CCN1CCC2(CC1)COc1cc3c(cc12)N(C(=O)c1ccc(-c2ccc(-c4nnc(C)o4)cc2C)cc1)CC3`, for which the molecule was classed as inactive.

The target of another experiment is human Vascular Endothelial Growth Factor Receptor 2 (VEGFR2), KDR (gene 3791) (UniProt P35968). The experiment in a line: NVS_ENZ_hVEGFR2: NovaScreen (NVS) Enzymatic Assay for human Vascular Endothelial Growth Factor Receptor 2 (VEGFR2) (AID 2283230). How it is done:
NVS_ENZ_hVEGFR2 is a biochemical, single-readout assay that uses extracted gene-proteins in a cell-free assay. Measurements were taken 1 hour after chemical dosing in a 384-well plate.NVS_ENZ_hVEGFR2 is one of one assay component(s) measured or calculated from the NVS_ENZ_hVEGFR2 assay. It is designed to make measurements of enzyme activity, a form of enzyme reporter, as detected with fluorescence intensity signals by Fluorescence and electrophoretic mobility shift technology.Data from the assay component NVS_ENZ_hVEGFR2 was analyzed into 1 assay endpoint. This assay endpoint, NVS_ENZ_hVEGFR2, was analyzed in the positive analysis fitting direction relative to DMSO as the negative control and baseline of activity. Using a type of enzyme reporter, loss-of-signal activity can be used to understand changes in the enzymatic activity as they relate to the gene KDR. Furthermore, this assay endpoint can be referred to as a primary readout, because this assay has produced multiple assay endpoints where this one serves a enzymatic activity function. To generalize the intended target to other relatable targets, this assay endpoint is annotated to the kinase intended target family, where the subfamily is receptor tyrosine kinase.
(§1) Binding assays used specific radioligands (tritiated, iodinated) with non-radioactive competitive displacement ligands in agonist or antagonist protocols (as indicated) and various reference compounds and inhibitors to titrate specific binding to receptors and transporters. Most enzyme assays (CYPs, kinases, phosphatases, proteases, HDACs) used recombinant protein and specific substrates (fluorescence mostly, some colorimetric and radioactive) and inhibitors, followed by a biochemical separation of substrate and product. All assays for the biochemical HTS were initially run in duplicate at a single concentration (10 uM for CYP450 assays and 25 uM for all others). Assay-chemical combinations meeting a pre-defined threshold (e.g., 30% inhibition and other criteria defined below) were then run in singleton concentration-response format with maximum concentration of 20 uM for CYPs and 50 uM for all others. Each assay was run with positive and negative controls, and concurrent controls on every plate. The follow-up (secondary) screen tested active chemical-pairs in concentration series, as well as a few additional assays not tested in the primary screen, some selected negative inactives, and several cases re-run in the concentration series for confirmatory purposes.
On to `COP(=S)(OC)Oc1ccc(Sc2ccc(OP(=S)(OC)OC)cc2)cc1`, for which the result was inactive.
On to `O=C1C2(Cl)C3(Cl)C4(Cl)C(Cl)(Cl)C5(Cl)C3(Cl)C1(Cl)C5(Cl)C24Cl` (centres undefined), for which the outcome was inactive.
The same measure, in the same setting: with `CCC(C)(C)c1ccc(O)c(C(C)(C)CC)c1` the entry was “inactive”.
The same measure, in the same setting: for `CC(C)(c1ccccc1)c1ccc(O)c(C(C)(C)c2ccccc2)c1` the value was “inactive”.
Same read-out and setting: with `CC(=O)[O][Hg][c]1ccccc1` the entry was “inactive”; with `CCCCCCCCc1ccc(O)cc1`, “inactive”.
For the molecule `O=C(Nc1ccc2[nH]ccc2c1)c1cc2cc(F)ccc2n1Cc1cccc(F)c1`, the molecule was classed as inactive.
The same measure, in the same setting: with `CC(C)(C)CC(C)(C)c1ccc(O)cc1` the entry was “inactive”.

The target in another experiment is sheep Cyclooxygenase-2 (Cox2), PTGS2 (gene 443460) (UniProt P79208). Description: NVS_ENZ_oCOX2: NovaScreen (NVS) Enzymatic Assay for sheep Cyclooxygenase-2 (Cox2) (AID 2283231). The procedure, abridged: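 Enzyme from ovine placenta, cell-free; colorimetric absorbance read 0.66 hour after dosing, loss of signal vs DMSO. Screened in duplicate at 25 uM, then concentration-response up to 50 uM.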
Chain of sheep Cyclooxygenase-2 (Cox2), PTGS2 (gene 443460) (P79208 whole entry, looked up): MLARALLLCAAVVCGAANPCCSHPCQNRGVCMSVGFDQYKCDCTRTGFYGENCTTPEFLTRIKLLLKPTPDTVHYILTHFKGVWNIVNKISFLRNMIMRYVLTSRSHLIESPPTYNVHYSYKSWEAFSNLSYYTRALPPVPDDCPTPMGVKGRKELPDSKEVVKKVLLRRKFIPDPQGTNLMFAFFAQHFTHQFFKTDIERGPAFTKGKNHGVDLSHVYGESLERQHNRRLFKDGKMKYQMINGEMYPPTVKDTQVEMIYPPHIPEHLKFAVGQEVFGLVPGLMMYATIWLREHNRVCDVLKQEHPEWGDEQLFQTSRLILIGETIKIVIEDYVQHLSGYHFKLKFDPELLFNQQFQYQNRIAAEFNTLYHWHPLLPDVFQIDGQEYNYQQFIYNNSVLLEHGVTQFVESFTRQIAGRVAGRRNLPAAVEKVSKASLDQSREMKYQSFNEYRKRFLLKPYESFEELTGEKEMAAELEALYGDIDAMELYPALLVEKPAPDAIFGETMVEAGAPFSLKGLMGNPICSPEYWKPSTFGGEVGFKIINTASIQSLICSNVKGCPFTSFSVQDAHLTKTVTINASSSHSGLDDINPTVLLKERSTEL
For the molecule `CC(C)(C)c1cc(O)ccc1O`, the AC50 was 6.85 µM (active).
As to `CC12CC1(C)C(=O)N(c1cc(Cl)cc(Cl)c1)C2=O` (centres undefined), the AC50 was 3.77 µM (active).
Consider `COc1cc(OC)nc(NC(=O)NS(=O)(=O)c2ncccc2C(=O)N(C)C)n1`, for which the result was inactive.
As to `CC(C)(OO)c1ccccc1`, the concentration at half-maximal activity (AC50) was 6.28 µM (active).
As for `ClC1(Cl)C2(Cl)C3(Cl)C4(Cl)C(Cl)(Cl)C5(Cl)C3(Cl)C1(Cl)C5(Cl)C24Cl` (centres undefined), the result was inactive.
Regarding `CC(C)(C)CC(C)(C)c1ccc(O)cc1`, the outcome was inactive.
Still for that read-out and setting: with `O=c1[nH]c(=O)[nH]c(=O)[nH]1` the entry was “inactive”.

The subject of a further experiment is rat Monoamine Oxidase, MAO-A, Peripheral (MAOAP), gene 29253. The experiment in a line: NVS_ENZ_rMAOAP: NovaScreen (NVS) Enzymatic Assay for rat Monoamine Oxidase, MAO-A, Peripheral (MAOAP) (AID 2283237). In a few lines: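 Rat liver mitochondrial membranes served as the MAO-A source, with enzyme activity measured by radiometric scintillation counting 1.17 hours after dosing. Loss of signal was fitted against DMSO; primary screen used 25 uM in duplicate, follow-up used concentration series.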
On to `CC(=O)[O][Hg][c]1ccccc1`, for which the AC50 is 1.13 µM (active).
As to `CC12CC1(C)C(=O)N(c1cc(Cl)cc(Cl)c1)C2=O` (centres undefined), the result was inactive.
As to `CCN1CCC2(CC1)COc1cc3c(cc12)N(C(=O)c1ccc(-c2ccc(-c4nnc(C)o4)cc2C)cc1)CC3`, the AC50 is 23.4 µM (active).

In a further experiment the target is rat Monoamine Oxidase, MAO-B, Central (MAOBC), Maob (gene 25750) (UniProt P19643). The experiment in a line: NVS_ENZ_rMAOBC: NovaScreen (NVS) Enzymatic Assay for rat Monoamine Oxidase, MAO-B, Central (MAOBC) (AID 2283238). How it is done:
NVS_ENZ_rMAOBC is a biochemical, single-readout assay that uses extracted gene-proteins from Rat brain in a tissue-based cell-free assay. Measurements were taken 1.17 hours after chemical dosing in a 96-well plate.NVS_ENZ_rMAOBC is one of one assay component(s) measured or calculated from the NVS_ENZ_rMAOBC assay. It is designed to make measurements of enzyme activity, a form of enzyme reporter, as detected with scintillation counting signals by Lysate-based radiodetection technology.Data from the assay component NVS_ENZ_rMAOBC was analyzed into 1 assay endpoint. This assay endpoint, NVS_ENZ_rMAOBC, was analyzed in the positive analysis fitting direction relative to DMSO as the negative control and baseline of activity. Using a type of enzyme reporter, loss-of-signal activity can be used to understand changes in the enzymatic activity as they relate to the gene Maob. Furthermore, this assay endpoint can be referred to as a primary readout, because this assay has produced multiple assay endpoints where this one serves a enzymatic activity function. To generalize the intended target to other relatable targets, this assay endpoint is annotated to the oxidoreductase intended target family, where the subfamily is monoamine oxidase.
as §1
With `CCC(=O)C(CC(C)N(C)C)(c1ccccc1)c1ccccc1` (centres undefined), the AC50 was 2.99 µM (active).
On the same count and under the same terms, for `CC(=O)[O][Hg][c]1ccccc1` the value was 25 µM (active).
For the molecule `CCN1CCC2(CC1)COc1cc3c(cc12)N(C(=O)c1ccc(-c2ccc(-c4nnc(C)o4)cc2C)cc1)CC3`, the result was inactive.
Still for that read-out and setting: with `Oc1cccc2cccnc12` the entry was “inactive”.
